Laboratory results taken from PubChem BioAssay (Tox21).
Inconclusive results are not listed. Active and inactive are the calls of the source. Unless noted, calls follow the shape of the full dose curve.

What was measured:
[1] = Nuclear factor erythroid 2-related factor 2/antioxidant responsive element (Nrf2/ARE) small molecule agonists: qHTS cell viability counter screen in human keratinocytes (AID 1919968; active = well fitted curve in the direction sought with a large enough effect in the repeat runs; an effect the other way counts as inactive or inconclusive; also: nearly all actives have a fitted effect of over 55% in size)
Method in brief: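 CellTiter-Fluor fluorescence, read 1 h after reagent, gave viability in the same wells as the ARE-luciferase assay. KeratinoSens cells (1,500/well) had 23 h compound exposure at 37 C/5% CO2 following 5 h plating.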

[2] = p53 small molecule agonists, cell-based qHTS assay with human liver microsomes (AID 1963577);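 also: p53 response element beta-lactamase reporter cells with liver microsomes plus NADPH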
Method in brief: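 Metabolically competent format: test substances, human liver microsomes and NADPH (both 0.5 mg/mL final) incubated with p53RE-bla cells 16 h at 37 C. Beta-lactamase reporter signal then quantified by fluorescence.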

[3] = p53 small molecule agonists, cell-based qHTS assay with rat liver microsomes (AID 1963578)
Method in brief: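 Each plate received p53RE-bla cells, then compound, then rat liver microsomes and NADPH (both 0.5 mg/mL final). Plates were held 16 h at 37 C, and beta-lactamase activity was detected with LiveBLAzer over 2 h.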

[4] = p53 small molecule agonists, cell-based qHTS assay with human liver microsomes: qHTS cell viability counter screen (AID 1963579); also: nearly all actives have a fitted effect of over 45% in size
Method in brief: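 Tox21 library compounds, delivered from DMSO stocks, were tested on p53RE-bla cells together with 0.5 mg/mL human liver microsomes and 0.5 mg/mL NADPH (final) over 16 h at 37 C; CellTiter-Glo luminescence served as the cytotoxicity measure.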

[5] = p53 small molecule agonists, cell-based qHTS assay with rat liver microsomes: qHTS cell viability counter screen (AID 1963580); also: nearly all actives have a fitted effect of over 45% in size
Method in brief: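 Cytotoxicity counter screen: intracellular ATP measured by CellTiter-Glo luminescence in the same wells as the beta-lactamase reporter read, on HCT-116 p53RE-bla cells exposed 16 h at 37 C to compounds with rat liver microsomes and NADPH, each 0.5 mg/mL final.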

[6] = cAMP Responsive Elements (CRE) small molecule agonists, cell-based qHTS assay (AID 1963590)
Method in brief: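 Agonist mode: compound added to CRE-bla HEK 293T cells (2,000/well, 18 h after plating) for 3 h at 37 C/5% CO2. Reporter activity detected via FRET beta-lactamase substrate, 2 h room-temperature loading.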

[7] = target: Beta-2 adrenergic receptor (Homo sapiens) (UniProt P07550); assay: Adrenergic beta2 receptor (ADRB2) small molecule antagonists, cell-based qHTS assay (AID 1963592); also: series mostly up to about 92 µM; nearly all actives have a fitted effect of over 50% in size
Method in brief: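 Assay format: CHO-ADRB2 cells, 18-20hr seeding at 37C/5% CO2, then compound plus 1nM isoproterenol agonist mix for 0.5hr RT. Homogeneous time-resolved fluorescence cAMP detection after 1hr, expressed as 665/615 nm ratio.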

[8] = target: D(2) dopamine receptor (Homo sapiens) (UniProt P14416); assay: Dopamine D2 receptor (DRD2) small molecule agonists, cell-based qHTS assay (AID 1963594); also: nearly all actives have a fitted effect of over 35% in size
Method in brief: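 HEK293 cells stably expressing human DRD2, pre-treated with PDE inhibitor Ro20-1724 (0.1 mM final) and compound 10 min at room temperature, then stimulated with NKH477 (200nM […]) for 30 min. cAMP read by HTRF (665/620 nm).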

[9] = target: Gonadotropin-releasing hormone receptor (Homo sapiens) (UniProt P30968); assay: Human gonadotropin-releasing hormone receptor (GnRHR) small molecule agonists, calcium flux assay in GnRHR-HEK293 cells (AID 1920063); also: nearly all actives have a fitted effect of over 35% in size
Method in brief: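 Agonist mode: compounds at 15 concentrations, in triplicate, went onto calcium dye-loaded GnRHR-HEK293 cells. Intracellular calcium was then followed as 480/540 nm fluorescence at 1 s intervals over 3 min.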

[10] = target: KiSS-1 receptor (Homo sapiens) (UniProt Q969F8); assay: Human kisspeptin (KISS1R) small molecule agonists, calcium flux assay in KISS1R-HEK293 cells (AID 1920064; active = well fitted curve in the direction sought with a large enough effect in the repeat runs; an effect the other way counts as inactive or inconclusive)
Method in brief: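 Agonist mode: intracellular calcium rise tracked at 1 s intervals over 3 min (480/540 nm) immediately after compound addition to dye-loaded KISS1R-HEK293 stable cells. Each compound tested at 15 concentrations in triplicate.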

[11] = G protein-coupled receptor (GPCR) small molecule agonists, calcium flux assay: HEK293 wild type cell line counter screen (AID 1920065)
Method in brief: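 Calcium flux counter screen: compound added in agonist mode at 15 concentrations in triplicate to dye-loaded parental HEK293 cells. Fluorescence (480/540) read kinetically for 3 min; ATP served as positive control.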

[12] = p53 small molecule agonists, cell-based qHTS assay: qHTS cell viability counter screen (AID 1963581); also: nearly all actives have a fitted effect of over 45% in size
Method in brief: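 Counter screen read by CellTiter-Glo luminescence (ATP content, 30 min at room temperature), run in the same wells as the beta-lactamase reporter read. HCT-116 p53RE-bla cells saw compounds for 16 h at 37 C.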

[13] = p53 small molecule agonists, cell-based qHTS assay (AID 1963582; active = well fitted activation curve with a large enough effect in the signal ratio in the repeat runs, not every such curve was filed as active; the % refers to the signal ratio)
Method in brief: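 Read-out is beta-lactamase FRET fluorescence after 2 h at room temperature with LiveBLAzer B/G substrate. p53 response element-bla cells were treated 16 h at 37 C with compounds in DMSO, added 5 h after seeding.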

[14] = target: 5-hydroxytryptamine receptor 2A (Homo sapiens) (UniProt P28223); assay: 5-hydroxytryptamine receptor 2A (HTR2A) small molecule antagonists, cell-based qHTS assay (AID 1963586); also: nearly all actives have a fitted effect of over 45% in size
Method in brief: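 CHO cells stably expressing human HTR2A were plated for 18 h at 37 C, then loaded with calcium dye for 1 h. Compounds were preincubated 5 min at room temperature before DOI (4 nM solution) was added. Kinetic fluorescence was read for 3 min.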

[15] = target: 5-hydroxytryptamine receptor 2A (Homo sapiens) (UniProt P28223); assay: 5-hydroxytryptamine receptor 2A (HTR2A) small molecule agonists, cell-based qHTS assay (AID 1963587); also: nearly all actives have a fitted effect of over 30% in size
Method in brief: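 CHO cells stably expressing human HTR2A, plated 18 h, loaded with calcium dye 1 h at 37 C. Agonist mode: compounds added and intracellular calcium fluorescence recorded kinetically for 2 min at 1 sec intervals.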

[16] = target: Muscarinic acetylcholine receptor M1 (Homo sapiens) (UniProt P11229); assay: Cholinergic receptor muscarinic 1 (CHRM1) small molecule agonists, cell-based qHTS assay (AID 1963589); also: nearly all actives have a fitted effect of over 35% in size
Method in brief: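 Agonist-mode calcium-flux screen: compounds at 15 concentrations, three independent runs, were pin-transferred onto dye-loaded human CHRM1-CHO cells. Fluorescence was then recorded kinetically every second over minutes.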

[17] = target: Beta-2 adrenergic receptor (Homo sapiens) (UniProt P07550); assay: Adrenergic beta2 receptor (ADRB2) small molecule agonists, cell-based qHTS assay (AID 1963593);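 also: CHO cells stably overexpressing human ADRB2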
Method in brief: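 CHO cells stably over-expressing ADRB2 were plated overnight at 37C, then dosed with compounds plus a stimulation mix containing 100uM IBMX and 25uM Ro-20-1724 for 0.5hr at room temperature. cAMP was measured by HTRF competition, 1hr.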

[18] = target: D(2) dopamine receptor (Homo sapiens) (UniProt P14416); assay: Dopamine D2 receptor (DRD2) small molecule antagonists, cell-based qHTS assay (AID 1963595; active = well fitted inhibition curve with a large enough effect in the signal ratio in the repeat runs, with a control signal flat; the % refers to the signal ratio)
Method in brief: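 Antagonism was scored as restored cAMP in HEK293-DRD2 cells. These cells were stimulated with 200 nM NKH477 and 12 nM quinpirole for 30 min at room temperature, in the presence of 0.1 mM Ro20-1724.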

[19] = target: Muscarinic acetylcholine receptor M1 (Homo sapiens) (UniProt P11229); assay: Cholinergic receptor muscarinic 1 (CHRM1) small molecule antagonists, cell-based qHTS assay (AID 1963588); also: nearly all actives have a fitted effect of over 40% in size
Method in brief: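 Compounds were tested at 15 concentrations in three independent runs. Dye-loaded CHRM1-CHO cells were exposed 5 min at room temperature before stimulation by acetylcholine added at 50nM. Intracellular calcium was read kinetically on FDSS for 3 min.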

[20] = cAMP Responsive Elements (CRE) small molecule antagonists, cell-based qHTS assay (AID 1963591; active = well fitted inhibition curve with a large enough effect in the signal ratio in the repeat runs, not every such curve was filed as active; the % refers to the signal ratio)
Method in brief: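 Antagonist mode: compounds are added alongside the adenylyl cyclase activator NKH477 (0.25 uM final) to CRE-bla HEK293T cells for 3 h. LiveBLAzer FRET substrate, 2 h at room temperature, reports bla expression.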
% is scaled to controls: 0 for no effect and ±100 for the full control effect.

Muscarinic acetylcholine receptor M1 (Homo sapiens), sequence (P11229 whole entry, looked up): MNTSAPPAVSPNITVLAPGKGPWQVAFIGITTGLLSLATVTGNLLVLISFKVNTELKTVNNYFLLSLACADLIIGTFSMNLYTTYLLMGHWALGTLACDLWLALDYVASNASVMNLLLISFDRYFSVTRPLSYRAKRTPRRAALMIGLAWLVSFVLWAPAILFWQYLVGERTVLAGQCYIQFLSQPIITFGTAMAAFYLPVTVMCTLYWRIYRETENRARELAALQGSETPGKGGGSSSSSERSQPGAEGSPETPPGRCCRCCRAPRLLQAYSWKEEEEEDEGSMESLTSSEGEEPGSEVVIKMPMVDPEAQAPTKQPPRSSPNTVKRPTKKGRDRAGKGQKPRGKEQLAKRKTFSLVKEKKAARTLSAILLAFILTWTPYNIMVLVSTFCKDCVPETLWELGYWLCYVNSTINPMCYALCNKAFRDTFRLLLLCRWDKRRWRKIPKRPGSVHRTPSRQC
D(2) dopamine receptor (Homo sapiens), sequence (P14416 whole entry, looked up): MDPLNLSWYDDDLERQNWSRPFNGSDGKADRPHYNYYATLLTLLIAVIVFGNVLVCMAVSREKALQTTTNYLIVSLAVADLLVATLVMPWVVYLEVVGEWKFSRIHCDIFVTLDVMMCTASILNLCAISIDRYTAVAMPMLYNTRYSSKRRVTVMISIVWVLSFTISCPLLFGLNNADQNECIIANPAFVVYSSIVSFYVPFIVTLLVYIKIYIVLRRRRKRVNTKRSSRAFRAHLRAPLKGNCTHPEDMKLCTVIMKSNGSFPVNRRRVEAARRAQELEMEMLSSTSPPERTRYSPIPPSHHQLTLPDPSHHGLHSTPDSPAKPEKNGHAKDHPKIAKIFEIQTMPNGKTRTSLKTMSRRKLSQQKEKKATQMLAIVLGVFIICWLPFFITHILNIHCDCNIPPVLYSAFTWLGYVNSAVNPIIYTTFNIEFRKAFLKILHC
Beta-2 adrenergic receptor (Homo sapiens), sequence (P07550 whole entry, looked up): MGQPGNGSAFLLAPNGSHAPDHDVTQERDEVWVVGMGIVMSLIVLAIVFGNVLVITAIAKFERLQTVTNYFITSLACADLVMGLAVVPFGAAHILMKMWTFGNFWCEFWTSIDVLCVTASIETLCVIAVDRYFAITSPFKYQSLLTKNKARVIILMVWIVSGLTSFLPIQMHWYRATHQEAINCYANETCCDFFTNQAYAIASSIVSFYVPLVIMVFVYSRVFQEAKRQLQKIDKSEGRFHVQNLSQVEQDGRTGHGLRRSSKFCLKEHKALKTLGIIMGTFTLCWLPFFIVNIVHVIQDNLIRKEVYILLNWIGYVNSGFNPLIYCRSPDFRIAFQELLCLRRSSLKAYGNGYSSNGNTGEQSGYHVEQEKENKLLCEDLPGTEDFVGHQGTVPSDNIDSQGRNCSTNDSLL
5-hydroxytryptamine receptor 2A (Homo sapiens), sequence (P28223 whole entry, looked up): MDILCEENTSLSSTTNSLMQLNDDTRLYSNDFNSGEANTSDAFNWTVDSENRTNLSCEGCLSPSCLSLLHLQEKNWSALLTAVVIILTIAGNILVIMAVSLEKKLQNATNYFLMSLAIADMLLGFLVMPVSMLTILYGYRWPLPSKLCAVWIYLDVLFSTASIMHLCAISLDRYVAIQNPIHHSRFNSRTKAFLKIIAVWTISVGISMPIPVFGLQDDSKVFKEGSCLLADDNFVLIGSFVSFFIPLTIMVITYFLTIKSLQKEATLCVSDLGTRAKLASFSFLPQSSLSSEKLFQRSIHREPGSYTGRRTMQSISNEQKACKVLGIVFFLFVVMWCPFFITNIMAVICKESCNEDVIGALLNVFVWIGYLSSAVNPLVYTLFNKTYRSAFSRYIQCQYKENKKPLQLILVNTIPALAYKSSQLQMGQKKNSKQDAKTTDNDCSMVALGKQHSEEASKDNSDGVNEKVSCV
Gonadotropin-releasing hormone receptor (Homo sapiens), sequence (P30968 whole entry, looked up): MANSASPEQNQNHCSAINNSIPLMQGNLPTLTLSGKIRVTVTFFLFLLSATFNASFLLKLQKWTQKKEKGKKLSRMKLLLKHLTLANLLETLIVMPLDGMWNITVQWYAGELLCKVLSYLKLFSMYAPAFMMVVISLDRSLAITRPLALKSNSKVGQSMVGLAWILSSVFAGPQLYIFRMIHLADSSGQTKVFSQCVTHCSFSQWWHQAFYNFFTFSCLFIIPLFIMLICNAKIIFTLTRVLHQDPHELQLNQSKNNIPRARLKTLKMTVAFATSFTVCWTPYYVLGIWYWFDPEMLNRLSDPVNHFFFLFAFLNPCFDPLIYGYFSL
KiSS-1 receptor (Homo sapiens), sequence (Q969F8 whole entry, looked up): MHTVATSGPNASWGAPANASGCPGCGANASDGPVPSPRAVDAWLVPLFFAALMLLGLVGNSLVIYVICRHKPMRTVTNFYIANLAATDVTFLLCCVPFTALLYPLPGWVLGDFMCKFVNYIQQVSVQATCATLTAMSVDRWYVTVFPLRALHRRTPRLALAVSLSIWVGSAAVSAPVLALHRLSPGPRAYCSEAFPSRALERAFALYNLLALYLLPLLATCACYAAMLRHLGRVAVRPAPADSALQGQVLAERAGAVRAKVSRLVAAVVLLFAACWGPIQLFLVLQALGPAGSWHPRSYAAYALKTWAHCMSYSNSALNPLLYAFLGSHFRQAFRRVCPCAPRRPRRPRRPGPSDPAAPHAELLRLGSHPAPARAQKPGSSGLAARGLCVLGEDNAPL

COc1ccc2c(c1OC)C(=O)O[C@@H]2[C@H]1c2c(cc3c(c2OC)OCO3)CCN1C
inactive: Potency [1] | Potency [2] | Potency [3] | Potency [4] | Potency [5] | Potency [6] | Potency [7] | Potency [8]

CC(=O)CC(=O)Nc1ccc(C)cc1C
inactive: Potency [1] | Potency [9] | outcome [10] | outcome [11] | Potency [2] | Potency [3] | Potency [4] | Potency [5] | Potency [12] | Potency [13] | Potency [14] | Potency [15] | Potency [16] | Potency [6] | Potency [7] | Potency [17] | Potency [8] | Potency [18]

NNc1nnc(NN)c2ccccc12
inactive: Potency [1] | Potency [9] | outcome [10] | outcome [11] | Potency [2] | Potency [3] | Potency [4] | Potency [5] | Potency [12] | Potency [13] | Potency [15] | Potency [19] | Potency [16] | Potency [6] | Potency [20] | Potency [7] | Potency [17] | Potency [8] | Potency [18]

CCCCCCCCCCCCN1CCOCC1
inactive: Potency [1] | Potency [9] | outcome [10] | outcome [11] | Potency [2] | Potency [3] | Potency [4] | Potency [5] | Potency [12] | Potency [13] | Potency [14] | Potency [19] | Potency [16] | Potency [6] | Potency [20] | Potency [7] | Potency [17] | Potency [8]

Cc1cccc([N+](=O)[O-])c1C(=O)O
inactive: Potency [1] | Potency [9] | outcome [10] | outcome [11] | Potency [2] | Potency [3] | Potency [4] | Potency [5] | Potency [12] | Potency [13] | Potency [14] | Potency [15] | Potency [19] | Potency [16] | Potency [6] | Potency [20] | Potency [7] | Potency [8] | Potency [18]

CCOC(=O)CC
inactive: Potency [1] | Potency [2] | Potency [3] | Potency [4] | Potency [5] | Potency [12] | Potency [13] | Potency [14] | Potency [15] | Potency [19] | Potency [16] | Potency [6] | Potency [20] | Potency [7] | Potency [8]

COc1cc(C(C)C)ccc1C
inactive: activity change, negative = cytotoxicity [1] 2.71% [at 19 µM] | activity change [9] 0.369% [at 11.8 µM, stronger effect = higher value] | activation [10] 3.09% [at 15.8 µM] | activation [11] -0.338% [at 11.8 µM] | activation [2] -9.12% [at 13.5 µM] | activation [3] 0.156% [at 13.6 µM] | activity change, negative = cytotoxicity [4] -0.449% [at 13.5 µM] | activity change, negative = cytotoxicity [5] 0.485% [at 13.5 µM] | activity change, negative = cytotoxicity [12] -2.99% [at 13.5 µM] | activation [13] -3.2% [at 13.5 µM] | activity, negative = inhibition [14] -13.4% [at 12.7 µM] | activation [15] 0.168% [at 15.9 µM] | activation [16] -0.0401% [at 15.8 µM] | activation [6] -1.07% [at 19 µM] | activity change, negative = inhibition [20] -0.604% [at 18.9 µM] | activation [8] -1.89% [at 19 µM] | activity change, negative = inhibition [18] 15.4% [at 18.9 µM]

CC(CC(C)(C)C)CC(C)(C)CC(C)(C)C (stereo unspecified)
inactive: Potency [1] | Potency [9] | outcome [10] | outcome [11] | Potency [2] | Potency [3] | Potency [4] | Potency [5] | Potency [12] | Potency [13] | Potency [14] | Potency [15] | Potency [19] | Potency [16] | Potency [6] | Potency [20] | Potency [7] | Potency [8] | Potency [18]

NCCOCCOCCN
inactive: Potency [1] | Potency [9] | outcome [10] | outcome [11] | Potency [2] | Potency [3] | Potency [4] | Potency [5] | Potency [12] | Potency [13] | Potency [15] | Potency [16] | Potency [6] | Potency [20] | Potency [7] | Potency [17] | Potency [8] | Potency [18]

CC(C)c1ccc2oc3nc(N)c(C(=O)O)cc3c(=O)c2c1
inactive: Potency [1] | Potency [9] | outcome [10] | outcome [11] | Potency [2] | Potency [3] | Potency [4] | Potency [5] | Potency [12] | Potency [13] | Potency [14] | Potency [15] | Potency [19] | Potency [16] | Potency [7] | Potency [17] | Potency [8] | Potency [18]

OCCC(O)CO (stereo unspecified)
inactive: Potency [1] | outcome [11] | Potency [2] | Potency [3] | Potency [4] | Potency [12] | Potency [13] | Potency [14] | Potency [15] | Potency [19] | Potency [16] | Potency [6] | Potency [20] | Potency [7] | Potency [8] | Potency [18]

CC(C)(C#N)Nc1nc(Cl)nc(NC2CC2)n1
inactive: Potency [1] | outcome [11] | Potency [2] | Potency [3] | Potency [4] | Potency [13] | Potency [14] | Potency [15] | Potency [19] | Potency [16] | Potency [6] | Potency [7] | Potency [8] | Potency [18]

CCOc1cccc(N)c1
inactive: Potency [1] | Potency [9] | outcome [10] | outcome [11] | Potency [2] | Potency [3] | Potency [4] | Potency [5] | Potency [12] | Potency [13] | Potency [14] | Potency [15] | Potency [19] | Potency [16] | Potency [6] | Potency [20] | Potency [7] | Potency [8] | Potency [18]

[Cu+]
inactive: Potency [1] | Potency [9] | outcome [10] | outcome [11] | Potency [2] | Potency [3] | Potency [4] | Potency [5] | Potency [12] | Potency [13] | Potency [14] | Potency [15] | Potency [19] | Potency [16] | Potency [6] | Potency [20] | Potency [7] | Potency [18]
